Experimental data published in PubChem BioAssay AID2701 (National Center for Advancing Translational Sciences (NCATS), 2010).
The list shows a part of the results. Records with an inconclusive call do not appear. Activity calls are given as the source filed them. Calls follow the shape of the dose curve; as a rule, active = well fitted inhibition curve with a large enough effect; inconclusive = small, poorly fitted or top-dose-only effect, or another doubt; inactive = no such curve, though single readings can be large or run the other way.
Potency is read from the fitted curve at half-maximal effect.

The molecules below were run against 4'-phosphopantetheinyl transferase ffp (Bacillus subtilis) (UniProt Q9F4F7) (assay: Confirmation qHTS Assay for Inhibitors of Bacillus subtilis Sfp phosphopantetheinyl transferase (PPTase)). Details: Sfp PPTase enzymatic assay, qHTS titration; series mostly up to 114 µM.
4'-phosphopantetheinyl transferase ffp (Bacillus subtilis), sequence (Q9F4F7 whole entry, looked up): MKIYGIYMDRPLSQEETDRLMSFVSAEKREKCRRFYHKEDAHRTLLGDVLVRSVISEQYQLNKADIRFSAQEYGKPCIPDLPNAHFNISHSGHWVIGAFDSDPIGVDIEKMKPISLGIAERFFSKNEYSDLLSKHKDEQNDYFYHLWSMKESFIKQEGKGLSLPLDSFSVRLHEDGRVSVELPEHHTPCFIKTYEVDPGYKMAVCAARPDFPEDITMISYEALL
Text: The covalent attachment of a phosphopantetheinyl (4'-PP) arm to a variety of synthases and other proteins is a key posttranslational protein modification. The 4'-PP is installed on the proteins post-translationally from coenzyme A (CoA) on a conserved serine residue by action of phosphopantetheinyl transferase (PPTase) enzymes. Phosphopantetheinylation is essential for synthase activity, and removal of the PPTase gene precludes natural product synthesis in microorganisms, or in the case of fatty acid biosynthesis, renders the organism unviable. PPTase enzymes belong to a distinct structural superfamily. Within bacteria, these enzymes are grouped into two classes based upon primary structure, the AcpS-Type and Sfp-Type PPTases.
Sfp-type PPTases, corresponding to an activator of surfactin production in Bacillus subtilis, are responsible for modifying type I polyketide and nonribosomal peptide synthases of prokaryotes. Sfp-type PPTases are responsible for the activation of a variety of pathogen-associated virulence factors. Among these compounds are toxins such as mycolactone from Mycobacterium ulcerans, siderophores such as vibriobactin from Vibrio cholerae or mycobactin from Mycobacterium tuberculosis, as well as the mycolic acids which form the waxy cell wall of Mycobacteria. The biosyntheses of these natural products are considered attractive targets for drug design.
In search of small molecule Sfp-PPTase inhibitors, a fluorescence quenching assay was developed for detection of Bacillus subtilis Sfp-PPTase enzymatic activity in a miniaturized high-throughput format. The consensus ybbr acceptor peptide […] was N-terminally labeled with Black Hole Quencher-2 (BHQ-2) and used in combination with rhodamine-labeled coenzyme A as a co-substrate.
Inhibition of Sfp-PPTase was detected by recording the fluorescence intensity change over a 30-minute reaction period at a 525 nm excitation and 598 nm emission. Reagents were supplied by Michael Burkart and Timothy Foley, University of California at San Diego.
Assay Submitter: Michael Burkart, University of California, San Diego
Screening Center PI: Austin, C.P.
Screening Center: NIH Chemical Genomics Center [NCGC]
Assay Buffer: 50 mM Hepes-Na pH 7.6, 10 mM MgCl2, 0.01% Nonidet P-40, and 0.01% BSA.
3 uL of Sfp-PPTase enzyme (final concentration 15 nM) and 1 uL of substrate mixture (final concentration for rhodamine-CoA and BHQ-2-YbbR 5 uM and 12.5 uM, respectively) dispensed in columns 1, 2, 5 - 48. Columns 1 and 2 used to generate neutral control (uninhibited reaction)
Three uL of reagents, consisting of buffer (in columns 3 and 4 as negative control) and Sfp-PPTase (in columns 1, 2, 5 - 48) were dispensed into 1,536-well Greiner black solid bottom plate. Compounds (23 nL) were transferred via Kalypsys pintool equipped with 1,536-pin array. The plate was incubated for 15 min at room temperature, followed by the addition of 1 uL substrate to start the reaction. The plate was then centrifuged at 1000 rpm for 15 seconds, and the fluorescence intensity recorded on a ViewLux High-throughput CCD imager (Perkin-Elmer) using standard BODIPY optics (525 nm excitation and 598 nm emission). The plate was then incubated for 30 minutes, and a second read on the ViewLux was performed. The fluorescence intensity difference over the 30-minute period was used to calculate the respective reaction rate for each well.
In the case of `c1ccc(-c2nc(NCc3ccco3)c3ccccc3n2)cc1`, the Potency was “inactive”. With `Cc1ccc(/C=C(\C#N)C(=O)Nc2cccc3ncccc23)o1` the Potency was 26.4 µM (active). For `FC(F)(F)C1CCCN(c2nsc3ccccc23)C1` (configuration not stated), the Potency was 2.1 µM (active). With `COc1ccc(OCc2nnc3n2N=C(c2ccccc2)C(CC(=O)O)S3)cc1` (configuration not stated) the Potency was 2.35 µM (active). For `O=c1[nH]c2ccccc2n2c(-c3ccccc3)nnc12`, the Potency was 2.1 µM (active). `Cc1nn2c(c1-c1ccccc1)N=C(c1ccco1)CC2c1ccccc1` (configuration not stated) was tested, and the Potency was 37.3 µM (active). `CCCOC(=O)Nc1sc2c(c1C(=O)OCC)CCC2` was tested, and the Potency was 29.6 µM (active). `CC(C)(C)c1nnc(NC(=O)C2c3ccccc3Oc3ccccc32)s1` was tested, and the Potency was 4.69 µM (active). `NC(=O)c1c(NC(=O)CSc2nnc(-c3ccco3)n2N)sc2c1CCCC2` was tested, and the Potency was 14.8 µM (active). `OCCN1CCN(C(=S)c2ccc(-c3ccccc3)cc2)CC1` was tested, and the Potency was 14.8 µM (active). With `Cc1ccc(NC(=O)c2c(NC(=O)CCC(=O)O)sc3c2CCCCC3)cc1` the Potency was 14.8 µM (active). In the case of `CCC(c1nnnn1Cc1ccco1)N(Cc1cc2cc(OC)ccc2[nH]c1=O)C1CCCCC1` (configuration not stated), the Potency was 9.37 µM (active).
